# Results as given in the supplement of paper PMC11732987, “Enantioselective OTUD7B fragment discovery through chemoproteomics screening and high-throughput optimisation” (Communications Chemistry, 2025).
# Unmarked numbers belong to inactive results.
# Key:
# Test in all cases: log2 ratio of Biotin-Ahx-Ub-VS probe labelling (fragment/DMSO); higher = less target engagement (more negative = stronger competition), active = hit call of the paper (q ≤ 0.05, log2 ratio ≤ -1)
# Settings in all cases: compound concentration: 200 uM; treatment time: 3 h
# USP42 = molecular target: T1, USP42 (UniProt Q9H9J4)
# T1 sequence (whole entry): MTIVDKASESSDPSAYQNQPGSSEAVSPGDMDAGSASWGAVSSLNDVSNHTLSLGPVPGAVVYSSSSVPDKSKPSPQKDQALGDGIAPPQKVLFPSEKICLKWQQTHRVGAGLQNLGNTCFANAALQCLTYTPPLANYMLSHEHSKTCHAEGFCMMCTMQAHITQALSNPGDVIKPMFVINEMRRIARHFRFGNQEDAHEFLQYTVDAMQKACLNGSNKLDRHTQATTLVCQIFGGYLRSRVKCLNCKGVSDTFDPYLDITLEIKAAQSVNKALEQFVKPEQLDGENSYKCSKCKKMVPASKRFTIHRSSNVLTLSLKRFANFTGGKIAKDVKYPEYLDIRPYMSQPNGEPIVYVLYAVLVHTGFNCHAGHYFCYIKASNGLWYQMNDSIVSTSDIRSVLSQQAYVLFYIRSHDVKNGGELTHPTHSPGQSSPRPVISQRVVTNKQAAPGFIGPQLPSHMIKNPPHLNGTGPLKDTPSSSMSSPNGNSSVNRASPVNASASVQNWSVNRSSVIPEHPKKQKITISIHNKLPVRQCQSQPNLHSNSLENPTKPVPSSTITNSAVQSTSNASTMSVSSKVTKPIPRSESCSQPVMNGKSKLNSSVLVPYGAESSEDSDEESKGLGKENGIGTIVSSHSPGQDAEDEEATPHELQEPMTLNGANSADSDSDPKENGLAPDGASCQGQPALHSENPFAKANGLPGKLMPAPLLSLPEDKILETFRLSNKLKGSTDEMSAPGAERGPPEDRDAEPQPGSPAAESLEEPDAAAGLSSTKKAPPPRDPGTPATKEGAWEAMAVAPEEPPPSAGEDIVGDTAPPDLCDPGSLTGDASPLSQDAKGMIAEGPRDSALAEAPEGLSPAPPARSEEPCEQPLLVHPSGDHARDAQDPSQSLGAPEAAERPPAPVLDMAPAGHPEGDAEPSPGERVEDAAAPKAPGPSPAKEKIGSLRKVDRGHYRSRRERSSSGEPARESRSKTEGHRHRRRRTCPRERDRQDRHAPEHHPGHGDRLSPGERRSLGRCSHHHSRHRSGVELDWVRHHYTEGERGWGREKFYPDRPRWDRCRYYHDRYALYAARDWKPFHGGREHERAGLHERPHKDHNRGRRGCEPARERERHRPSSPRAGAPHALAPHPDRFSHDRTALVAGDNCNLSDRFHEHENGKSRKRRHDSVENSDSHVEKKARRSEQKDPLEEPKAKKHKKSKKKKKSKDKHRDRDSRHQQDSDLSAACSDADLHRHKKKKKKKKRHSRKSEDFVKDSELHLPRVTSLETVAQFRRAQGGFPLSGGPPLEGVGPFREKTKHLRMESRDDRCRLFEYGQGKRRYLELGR
# Outline: (§1)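 Average log2 ratios of fragment over vehicle were obtained by unpaired t-test from global-median-normalised Spectronaut label-free quantities. Proteins with ≥2 unique peptides were included. HEK293T lysate (495 µg per sample) was treated in triplicate with fragment at 200 µM or vehicle for 3 h, then with Biotin-Ahx-Ub-VS at 0.5 µM final for 1 h, and labelled DUBs were NeutrAvidin-enriched and run by diaPASEF LC-MS/MS.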
# USP46 = USP46 (UniProt P62068)
# Outline: as §1
# USP47 = molecular target: T2, USP47 (UniProt Q96K76)
# T2 sequence (whole entry): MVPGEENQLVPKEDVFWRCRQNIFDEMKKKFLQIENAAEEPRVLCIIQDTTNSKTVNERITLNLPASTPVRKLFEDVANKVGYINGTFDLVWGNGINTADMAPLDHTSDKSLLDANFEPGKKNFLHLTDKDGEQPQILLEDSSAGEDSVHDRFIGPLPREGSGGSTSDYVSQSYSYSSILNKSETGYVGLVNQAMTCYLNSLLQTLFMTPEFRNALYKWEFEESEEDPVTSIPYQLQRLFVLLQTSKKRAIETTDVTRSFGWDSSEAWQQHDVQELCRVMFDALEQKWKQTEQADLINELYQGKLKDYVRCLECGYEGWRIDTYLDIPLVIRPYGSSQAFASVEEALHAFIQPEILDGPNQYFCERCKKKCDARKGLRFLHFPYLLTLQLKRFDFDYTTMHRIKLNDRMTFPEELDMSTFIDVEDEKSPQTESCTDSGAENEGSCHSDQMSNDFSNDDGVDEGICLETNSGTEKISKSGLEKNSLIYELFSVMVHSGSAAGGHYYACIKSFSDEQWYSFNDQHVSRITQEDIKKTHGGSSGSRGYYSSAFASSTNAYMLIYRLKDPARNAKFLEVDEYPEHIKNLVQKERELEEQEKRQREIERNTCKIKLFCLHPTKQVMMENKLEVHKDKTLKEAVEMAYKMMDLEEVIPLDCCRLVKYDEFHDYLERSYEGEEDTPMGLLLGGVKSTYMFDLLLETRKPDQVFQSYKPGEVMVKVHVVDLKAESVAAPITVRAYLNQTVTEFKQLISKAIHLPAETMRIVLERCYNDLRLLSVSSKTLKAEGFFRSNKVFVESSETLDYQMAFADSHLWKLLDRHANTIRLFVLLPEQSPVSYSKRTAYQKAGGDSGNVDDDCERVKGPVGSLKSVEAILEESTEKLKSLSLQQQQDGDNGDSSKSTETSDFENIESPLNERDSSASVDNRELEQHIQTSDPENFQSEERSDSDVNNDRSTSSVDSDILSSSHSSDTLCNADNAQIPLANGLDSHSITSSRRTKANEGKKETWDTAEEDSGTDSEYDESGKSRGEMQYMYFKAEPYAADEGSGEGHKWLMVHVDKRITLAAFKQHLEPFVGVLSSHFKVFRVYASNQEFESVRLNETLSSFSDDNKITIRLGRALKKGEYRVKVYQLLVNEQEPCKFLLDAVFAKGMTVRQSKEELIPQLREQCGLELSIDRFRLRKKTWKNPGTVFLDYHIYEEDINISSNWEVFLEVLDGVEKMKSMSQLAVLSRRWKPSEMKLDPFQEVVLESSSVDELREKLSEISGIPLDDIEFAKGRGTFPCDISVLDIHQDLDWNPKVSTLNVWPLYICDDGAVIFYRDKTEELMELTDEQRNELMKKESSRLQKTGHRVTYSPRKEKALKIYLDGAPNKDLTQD
# Outline: as §1
# USP48 = molecular target: T3, USP48 (UniProt Q86UV5)
# T3 sequence (whole entry): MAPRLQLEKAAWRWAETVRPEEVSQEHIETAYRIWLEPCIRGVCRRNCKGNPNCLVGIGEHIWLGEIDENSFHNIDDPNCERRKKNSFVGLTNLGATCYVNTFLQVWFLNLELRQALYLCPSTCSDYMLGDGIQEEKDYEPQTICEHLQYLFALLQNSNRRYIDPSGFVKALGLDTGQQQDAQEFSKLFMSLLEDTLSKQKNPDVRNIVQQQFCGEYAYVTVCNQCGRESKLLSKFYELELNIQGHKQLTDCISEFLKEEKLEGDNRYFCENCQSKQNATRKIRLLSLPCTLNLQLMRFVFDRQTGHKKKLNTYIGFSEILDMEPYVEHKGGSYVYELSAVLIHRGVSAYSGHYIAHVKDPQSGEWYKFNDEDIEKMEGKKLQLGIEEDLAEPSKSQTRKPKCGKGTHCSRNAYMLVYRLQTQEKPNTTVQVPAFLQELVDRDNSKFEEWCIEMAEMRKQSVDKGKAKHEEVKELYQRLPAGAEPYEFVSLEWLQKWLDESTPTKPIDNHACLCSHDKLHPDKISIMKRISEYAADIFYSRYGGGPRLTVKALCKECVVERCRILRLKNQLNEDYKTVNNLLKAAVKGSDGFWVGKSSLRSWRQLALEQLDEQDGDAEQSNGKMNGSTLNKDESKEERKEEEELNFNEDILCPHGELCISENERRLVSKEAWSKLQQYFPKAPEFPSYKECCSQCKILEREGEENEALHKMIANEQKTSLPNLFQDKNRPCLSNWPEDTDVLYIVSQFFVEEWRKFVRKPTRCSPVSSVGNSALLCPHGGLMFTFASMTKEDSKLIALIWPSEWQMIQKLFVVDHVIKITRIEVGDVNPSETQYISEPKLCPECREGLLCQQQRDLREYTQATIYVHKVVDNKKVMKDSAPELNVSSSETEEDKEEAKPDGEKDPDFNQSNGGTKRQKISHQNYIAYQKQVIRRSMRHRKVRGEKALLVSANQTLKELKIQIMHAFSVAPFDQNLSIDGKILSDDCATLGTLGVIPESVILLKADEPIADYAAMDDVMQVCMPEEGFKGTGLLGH
# Outline: as §1
# USP5 = molecular target: T4, USP5 (UniProt P45974)
# T4 sequence (whole entry): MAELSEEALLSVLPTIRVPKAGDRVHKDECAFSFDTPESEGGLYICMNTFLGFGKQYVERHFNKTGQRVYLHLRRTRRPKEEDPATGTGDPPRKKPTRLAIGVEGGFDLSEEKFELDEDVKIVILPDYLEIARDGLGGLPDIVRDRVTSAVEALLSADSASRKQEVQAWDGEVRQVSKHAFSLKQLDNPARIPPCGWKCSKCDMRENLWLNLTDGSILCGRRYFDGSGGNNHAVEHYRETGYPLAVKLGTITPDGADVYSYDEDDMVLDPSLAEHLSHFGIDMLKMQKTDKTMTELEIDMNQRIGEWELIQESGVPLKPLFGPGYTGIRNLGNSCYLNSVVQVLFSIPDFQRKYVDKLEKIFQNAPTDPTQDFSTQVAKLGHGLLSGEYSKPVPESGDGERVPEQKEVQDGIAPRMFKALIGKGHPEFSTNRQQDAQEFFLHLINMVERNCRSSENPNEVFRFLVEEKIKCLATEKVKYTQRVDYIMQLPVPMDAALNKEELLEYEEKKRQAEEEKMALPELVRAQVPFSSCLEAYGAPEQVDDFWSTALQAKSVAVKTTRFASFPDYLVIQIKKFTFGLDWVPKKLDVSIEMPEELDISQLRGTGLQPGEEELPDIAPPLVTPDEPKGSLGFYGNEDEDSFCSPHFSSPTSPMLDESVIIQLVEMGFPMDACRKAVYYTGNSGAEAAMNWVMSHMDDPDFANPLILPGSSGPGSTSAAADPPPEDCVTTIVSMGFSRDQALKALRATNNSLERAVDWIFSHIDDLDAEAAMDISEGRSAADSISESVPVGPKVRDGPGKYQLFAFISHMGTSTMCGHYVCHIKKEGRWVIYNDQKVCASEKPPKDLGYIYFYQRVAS
# Outline: as §1
# USP54 = USP54 (UniProt Q70EL1)
# Outline: as §1
# USP7 = USP7 (UniProt Q93009)
# Outline: as §1
# USP8 = molecular target: T5, USP8 (UniProt P40818)
# T5 sequence (whole entry): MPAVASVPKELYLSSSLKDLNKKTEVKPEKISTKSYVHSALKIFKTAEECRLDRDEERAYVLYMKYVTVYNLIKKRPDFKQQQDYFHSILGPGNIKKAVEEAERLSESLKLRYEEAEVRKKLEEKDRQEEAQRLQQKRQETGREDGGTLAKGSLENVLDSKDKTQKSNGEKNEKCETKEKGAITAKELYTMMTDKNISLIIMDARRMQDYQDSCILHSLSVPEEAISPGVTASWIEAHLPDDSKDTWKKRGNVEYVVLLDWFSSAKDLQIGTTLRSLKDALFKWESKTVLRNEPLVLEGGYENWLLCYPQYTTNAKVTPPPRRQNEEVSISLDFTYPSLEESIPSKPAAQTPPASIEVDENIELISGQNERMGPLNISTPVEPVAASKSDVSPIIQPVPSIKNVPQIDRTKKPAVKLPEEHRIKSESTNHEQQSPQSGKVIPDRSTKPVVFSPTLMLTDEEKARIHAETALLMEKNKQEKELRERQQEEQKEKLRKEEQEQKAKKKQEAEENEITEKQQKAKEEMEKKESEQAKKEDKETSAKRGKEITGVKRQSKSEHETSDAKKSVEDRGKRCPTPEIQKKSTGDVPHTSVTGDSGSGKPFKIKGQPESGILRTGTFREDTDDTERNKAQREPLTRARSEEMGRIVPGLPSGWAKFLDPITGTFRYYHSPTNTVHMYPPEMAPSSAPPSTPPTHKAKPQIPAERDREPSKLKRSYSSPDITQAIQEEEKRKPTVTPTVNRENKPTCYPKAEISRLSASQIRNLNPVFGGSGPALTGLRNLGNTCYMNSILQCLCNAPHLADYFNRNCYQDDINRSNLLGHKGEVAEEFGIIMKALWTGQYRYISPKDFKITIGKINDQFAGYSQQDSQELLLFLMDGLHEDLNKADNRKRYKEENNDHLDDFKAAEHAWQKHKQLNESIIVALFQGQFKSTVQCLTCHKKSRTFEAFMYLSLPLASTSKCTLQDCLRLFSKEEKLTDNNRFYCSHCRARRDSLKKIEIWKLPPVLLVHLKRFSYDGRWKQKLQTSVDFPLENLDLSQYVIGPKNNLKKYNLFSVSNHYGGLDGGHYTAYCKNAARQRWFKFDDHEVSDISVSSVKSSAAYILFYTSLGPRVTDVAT
# Outline: as §1
# USP9X = USP9X (UniProt Q93008)
# Outline: as §1
# UniProt O00487 = molecular target: UniProt O00487
# Outline: as §1
# Chain of USP46 (P62068 whole entry): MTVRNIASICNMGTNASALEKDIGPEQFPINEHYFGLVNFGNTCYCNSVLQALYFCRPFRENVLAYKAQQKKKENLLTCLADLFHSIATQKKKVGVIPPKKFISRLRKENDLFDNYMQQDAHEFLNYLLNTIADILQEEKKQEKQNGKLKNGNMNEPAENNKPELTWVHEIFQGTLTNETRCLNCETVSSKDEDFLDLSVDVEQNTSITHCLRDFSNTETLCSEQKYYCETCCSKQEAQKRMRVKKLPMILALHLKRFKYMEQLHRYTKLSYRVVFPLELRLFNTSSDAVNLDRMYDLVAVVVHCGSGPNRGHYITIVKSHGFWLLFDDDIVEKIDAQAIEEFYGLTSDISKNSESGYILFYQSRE
# Chain of UniProt O00487 (O00487 whole entry): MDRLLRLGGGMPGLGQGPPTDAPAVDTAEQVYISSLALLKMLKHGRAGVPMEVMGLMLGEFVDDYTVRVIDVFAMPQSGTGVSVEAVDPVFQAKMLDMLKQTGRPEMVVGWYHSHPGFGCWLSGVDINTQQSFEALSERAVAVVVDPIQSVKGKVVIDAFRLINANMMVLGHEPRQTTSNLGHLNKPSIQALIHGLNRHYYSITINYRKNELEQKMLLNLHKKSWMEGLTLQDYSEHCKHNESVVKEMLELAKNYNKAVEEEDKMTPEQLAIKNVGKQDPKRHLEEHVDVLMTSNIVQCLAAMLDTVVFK
# Chain of USP7 (Q93009 whole entry, looked up): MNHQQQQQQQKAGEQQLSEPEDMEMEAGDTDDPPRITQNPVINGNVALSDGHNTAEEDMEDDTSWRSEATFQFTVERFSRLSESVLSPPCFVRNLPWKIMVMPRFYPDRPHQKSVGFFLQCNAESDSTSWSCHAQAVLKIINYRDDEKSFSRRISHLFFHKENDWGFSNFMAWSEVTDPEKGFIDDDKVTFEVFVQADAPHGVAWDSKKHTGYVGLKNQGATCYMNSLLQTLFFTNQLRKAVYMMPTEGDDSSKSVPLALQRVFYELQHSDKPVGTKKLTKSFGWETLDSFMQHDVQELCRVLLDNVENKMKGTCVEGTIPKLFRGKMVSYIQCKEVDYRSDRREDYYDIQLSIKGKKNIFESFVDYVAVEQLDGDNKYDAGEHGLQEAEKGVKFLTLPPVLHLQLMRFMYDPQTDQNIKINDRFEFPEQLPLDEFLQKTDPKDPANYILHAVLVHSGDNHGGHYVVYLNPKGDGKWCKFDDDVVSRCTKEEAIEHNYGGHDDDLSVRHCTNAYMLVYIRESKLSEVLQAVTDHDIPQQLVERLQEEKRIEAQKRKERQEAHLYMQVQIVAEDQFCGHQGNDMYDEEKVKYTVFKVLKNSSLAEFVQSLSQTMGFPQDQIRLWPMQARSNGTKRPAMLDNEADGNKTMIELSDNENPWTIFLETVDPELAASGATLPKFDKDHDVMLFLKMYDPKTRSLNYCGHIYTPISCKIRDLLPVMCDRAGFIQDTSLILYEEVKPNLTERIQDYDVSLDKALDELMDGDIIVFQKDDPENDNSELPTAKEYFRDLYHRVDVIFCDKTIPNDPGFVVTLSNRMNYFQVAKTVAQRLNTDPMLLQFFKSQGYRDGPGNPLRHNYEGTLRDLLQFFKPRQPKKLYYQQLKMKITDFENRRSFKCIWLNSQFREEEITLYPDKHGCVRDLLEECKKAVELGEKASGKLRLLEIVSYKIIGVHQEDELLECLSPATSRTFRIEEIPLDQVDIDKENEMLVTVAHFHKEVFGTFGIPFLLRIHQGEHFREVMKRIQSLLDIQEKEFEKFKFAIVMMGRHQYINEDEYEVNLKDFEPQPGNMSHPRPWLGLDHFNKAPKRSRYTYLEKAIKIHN
# Chain of USP9X (Q93008 whole entry): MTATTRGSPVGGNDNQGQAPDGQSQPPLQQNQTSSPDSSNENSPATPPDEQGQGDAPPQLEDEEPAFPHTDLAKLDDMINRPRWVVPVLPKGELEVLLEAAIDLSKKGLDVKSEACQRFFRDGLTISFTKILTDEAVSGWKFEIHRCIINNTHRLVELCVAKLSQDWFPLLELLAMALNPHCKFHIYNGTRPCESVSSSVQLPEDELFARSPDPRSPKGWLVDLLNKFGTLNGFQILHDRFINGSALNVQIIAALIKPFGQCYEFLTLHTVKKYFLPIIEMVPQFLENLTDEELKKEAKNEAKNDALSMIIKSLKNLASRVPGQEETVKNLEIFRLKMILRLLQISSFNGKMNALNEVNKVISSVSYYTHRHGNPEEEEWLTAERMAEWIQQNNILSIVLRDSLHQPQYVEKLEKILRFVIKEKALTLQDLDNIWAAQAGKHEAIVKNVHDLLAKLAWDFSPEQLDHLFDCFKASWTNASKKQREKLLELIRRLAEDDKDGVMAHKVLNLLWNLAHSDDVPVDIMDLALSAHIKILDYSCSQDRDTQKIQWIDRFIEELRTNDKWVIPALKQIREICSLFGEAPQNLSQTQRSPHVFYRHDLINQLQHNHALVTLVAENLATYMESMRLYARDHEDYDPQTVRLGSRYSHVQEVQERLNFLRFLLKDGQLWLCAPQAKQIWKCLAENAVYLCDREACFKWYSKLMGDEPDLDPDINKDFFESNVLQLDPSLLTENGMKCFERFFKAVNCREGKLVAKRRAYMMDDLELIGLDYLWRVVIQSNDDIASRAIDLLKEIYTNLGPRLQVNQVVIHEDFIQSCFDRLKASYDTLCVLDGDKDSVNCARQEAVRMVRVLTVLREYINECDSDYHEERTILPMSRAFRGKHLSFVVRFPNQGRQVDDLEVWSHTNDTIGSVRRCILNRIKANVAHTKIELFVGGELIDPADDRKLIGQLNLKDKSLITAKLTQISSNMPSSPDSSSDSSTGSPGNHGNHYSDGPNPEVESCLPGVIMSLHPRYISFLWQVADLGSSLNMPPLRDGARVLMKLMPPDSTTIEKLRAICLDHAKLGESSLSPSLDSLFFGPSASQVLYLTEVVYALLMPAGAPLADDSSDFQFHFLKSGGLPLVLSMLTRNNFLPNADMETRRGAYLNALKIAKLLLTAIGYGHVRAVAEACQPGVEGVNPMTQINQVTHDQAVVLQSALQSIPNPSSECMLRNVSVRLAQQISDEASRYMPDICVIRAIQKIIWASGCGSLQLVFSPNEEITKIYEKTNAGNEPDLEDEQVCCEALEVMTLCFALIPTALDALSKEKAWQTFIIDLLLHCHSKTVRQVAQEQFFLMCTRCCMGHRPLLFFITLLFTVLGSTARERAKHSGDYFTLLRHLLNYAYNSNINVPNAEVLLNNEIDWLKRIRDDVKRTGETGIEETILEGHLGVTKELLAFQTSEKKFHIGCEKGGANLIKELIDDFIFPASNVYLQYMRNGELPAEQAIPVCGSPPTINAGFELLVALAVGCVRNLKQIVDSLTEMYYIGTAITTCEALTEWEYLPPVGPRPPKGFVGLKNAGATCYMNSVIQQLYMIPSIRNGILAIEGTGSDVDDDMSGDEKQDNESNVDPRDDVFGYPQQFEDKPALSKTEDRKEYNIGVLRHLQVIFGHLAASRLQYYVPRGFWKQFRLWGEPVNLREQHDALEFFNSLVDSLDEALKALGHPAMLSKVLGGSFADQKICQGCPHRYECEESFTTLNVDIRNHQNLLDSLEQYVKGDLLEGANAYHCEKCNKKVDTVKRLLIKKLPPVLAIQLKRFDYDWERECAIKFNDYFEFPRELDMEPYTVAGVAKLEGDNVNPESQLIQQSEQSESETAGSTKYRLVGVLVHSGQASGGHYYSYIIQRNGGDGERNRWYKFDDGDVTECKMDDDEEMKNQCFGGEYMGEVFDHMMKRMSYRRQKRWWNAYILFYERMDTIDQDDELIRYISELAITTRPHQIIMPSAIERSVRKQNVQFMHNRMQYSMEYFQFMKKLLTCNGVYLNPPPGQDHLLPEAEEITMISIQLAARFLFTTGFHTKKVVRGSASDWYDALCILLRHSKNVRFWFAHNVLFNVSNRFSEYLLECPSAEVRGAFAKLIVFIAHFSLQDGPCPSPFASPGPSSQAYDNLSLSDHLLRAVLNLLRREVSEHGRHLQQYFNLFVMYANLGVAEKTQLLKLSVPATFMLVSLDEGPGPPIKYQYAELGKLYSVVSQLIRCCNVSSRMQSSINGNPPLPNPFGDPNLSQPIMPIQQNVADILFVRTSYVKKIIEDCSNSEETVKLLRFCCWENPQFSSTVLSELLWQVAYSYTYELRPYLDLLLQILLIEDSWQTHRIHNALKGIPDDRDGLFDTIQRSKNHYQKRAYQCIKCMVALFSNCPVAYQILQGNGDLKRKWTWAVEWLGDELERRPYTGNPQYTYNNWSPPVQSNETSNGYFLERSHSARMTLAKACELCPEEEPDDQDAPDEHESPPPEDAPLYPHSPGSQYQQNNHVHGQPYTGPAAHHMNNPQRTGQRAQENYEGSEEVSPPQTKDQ
structure (smiles),measurement,setting,value
O=C(CCl)N1CCOC(c2cccc(F)c2)C1 (stereo not given),log2 ratio of Biotin-Ahx-Ub-VS probe labelling,USP42,-0.424
same,log2 ratio of Biotin-Ahx-Ub-VS probe labelling,USP46,-0.374
same,log2 ratio of Biotin-Ahx-Ub-VS probe labelling,USP47,-0.467
same,log2 ratio of Biotin-Ahx-Ub-VS probe labelling,USP48,-1.36 (active)
same,log2 ratio of Biotin-Ahx-Ub-VS probe labelling,USP5,0.362
same,log2 ratio of Biotin-Ahx-Ub-VS probe labelling,USP54,0.45
same,log2 ratio of Biotin-Ahx-Ub-VS probe labelling,USP7,-0.705
same,log2 ratio of Biotin-Ahx-Ub-VS probe labelling,USP8,-0.461
same,log2 ratio of Biotin-Ahx-Ub-VS probe labelling,USP9X,-0.504
same,log2 ratio of Biotin-Ahx-Ub-VS probe labelling,UniProt O00487,0.15
